# Measured values: PubChem BioAssay (NCATS)
# Values joined by “and” are separate entries in the source; they are usually repeats but may differ in a detail not shown here. Equal entries are not always repeated. Records with an inconclusive call do not appear. Where a structure was tested more than once in an assay, its records may differ in their call. Active and inactive are the calls of the source. Calls come from the whole dose curve; as a rule, active = well fitted curve in the direction sought with a large enough effect; inconclusive = small, poorly fitted or top-dose-only effect, or another doubt; inactive = no such curve, though single readings can be large; an effect the other way counts as inactive or inconclusive.
# Experiments:
# [1] = Viability qHTS for spleen associated tyrosine kinase inhibitor (SYKi) naive MV4-11 cells (AID 1963823); details: MV4-11 AML viability, CellTiter-Glo luminescence, 72 h; series mostly up to 45 µM; note: nearly all actives have a fitted effect of over 40% in size
# Procedure, shortened: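 Seeding of 500 SYKi-naive MV4-11 cells per well onto pre-dispensed compounds preceded a 72 hr incubation at 37 C. Luminescent CellTiter-Glo signal, read after 10 min at room temperature, reflected viable cells.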
# [2] = Viability qHTS for spleen associated tyrosine kinase inhibitor (SYKi) drug resistant MV4-11 cells (AID 1963824); details: SYKi-resistant MV4-11 viability, CellTiter-Glo, 72 h; series mostly up to 45 µM; note: nearly all actives have a fitted effect of over 35% in size
# Procedure, shortened: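 SYK-inhibitor-resistant MV4-11 AML cells were seeded at 500 per well onto compound and cultured 72 hours (37 °C, 5% CO2). CellTiter-Glo was then added, and after 10 min at room temperature, luminescence gave viability.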
# [3] = Cellular viability qHTS for adrenocortical cancer (ACC) cell line SW-13 (AID 1963989); details: SW-13 ACC cells viability, CellTiter-Glo, 48 h; activity (max response): stronger effect = lower value; note: nearly all actives have a fitted effect of over 65% in size;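 for activity (max response): cells grown in serum-free medium with ITS supplement; % is set by controls: 0 for no effect and ±100 for the full control effect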
# Procedure, shortened: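 48 h treatment, SW-13 in ITS/DMEM serum-free; doses up to 46 uM; readout CellTiter-Glo luminescence; curve fit four-parameter logistic.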
# [4] = Cellular viability qHTS for adrenocortical cancer (ACC) cell line NCI-H295R (AID 1963990); details: CellTiter-Glo ATP luminescence, 48 h; series mostly up to 46.1 µM; note: nearly all actives have a fitted effect of over 60% in size
# Procedure, shortened: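 Compound titrations (up to 46 uM final) are applied to NCI-H295R cultures for 48 h at 37C. Viable cell number is estimated by CellTiter-Glo signal, normalised to DMSO and doxorubicin controls.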
# Potency is the fitted concentration of half-maximal effect.
Compound,Potency [1],Potency [2],Potency [3],activity (max response) [3],Potency [4]
CC(C)Oc1ccc(C(=O)N[C@H](CNC(=O)CN(C)C)Cc2ccc(-c3cn4cccc([C@H](C)O)c4n3)cc2)cc1Cl,0.0263 µM (active),0.0295 µM (active),0.0316 µM (active),–,–
NC(=NCCCCCCN=C(N)/N=C(\N)Nc1ccc(Cl)cc1)/N=C(\N)Nc1ccc(Cl)cc1,5.31 µM (active) and 1.84 µM (active),2.99 µM (active) and 1.64 µM (active),5.17 µM (active),–,–
CCCCC1(COC(=O)CCC(=O)O)C(=O)N(c2ccccc2)N(c2ccccc2)C1=O,inactive,inactive,–,6.69% (inactive),–
O=c1sn(-c2cccc3ccccc23)c(=O)n1Cc1ccccc1,14.6 µM (active),11.6 µM (active) and 8.33 µM (active),–,-18.3% (inactive),–
CCCCCCCC/C=C\CCCCCCCC(=O)NCc1ccc(O)c(OC)c1,inactive,0.668 µM (active),3.26 µM (active),–,–
CCC1CCCCN1C(=O)n1ncc(C(O)(c2ccccc2)c2ccccc2)n1 (stereo not given),11.8 µM (active),5.25 µM (active),15.8 µM (active),–,–
C[C@H]1C[C@H]2[C@@H]3CCC4=CC(=O)C=C[C@]4(C)[C@@]3(Cl)[C@@H](O)C[C@]2(C)[C@@]1(O)C(=O)CO,21.1 µM (active),13.3 µM (active),–,-3.23% (inactive),–
C=C1C(=O)OC2/C=C(/C)CC/C=C(/C)CCC12 (stereo not given),8.33 µM (active),5.25 µM (active),–,-9.66% (inactive),–
C[C@@H]1O[C@@H](OC[C@H]2O[C@@H](Oc3c(-c4ccc(O)c(O)c4)oc4cc(O)cc(O)c4c3=O)[C@H](O)[C@@H](O)[C@@H]2O)[C@H](O)[C@H](O)[C@H]1O,inactive,inactive,–,16.6% (inactive),–
C=CC(=O)Nc1cccc(Nc2nc(Nc3ccc(NC4CN(CCF)C4)cc3OC)ncc2C(F)(F)F)c1,1.3 µM (active) and 662 nM (active),1.3 µM (active) and 1.48 µM (active),2.51 µM (active),–,–
CCCCCCC[N+](CC)(CC)CCCCc1ccc(Cl)cc1,1.68 µM (active),2.11 µM (active),5.8 µM (active),–,–
CCc1cc(/C(C)=N/OCc2ccc(C3CCCCC3)c(C(F)(F)F)c2)ccc1CN1CC(C(=O)O)C1,18.6 µM (active),14.8 µM (active),–,-17.6% (inactive),–
Cc1c(NC(=O)OCC2COCCN2)cn2ncnc(Nc3ccc4c(cnn4Cc4cccc(F)c4)c3)c12 (stereo not given),4.61 µM (active) and 16.6 µM (active),5.8 µM (active) and 16.6 µM (active),22.4 µM (active),–,–
O=C1NC(=O)/C(=C/c2cccc(C(F)(F)F)c2)S1,inactive,inactive,25.1 µM (active),–,–
CCN(CC)C(=O)/C(C#N)=C/c1cc(O)c(O)c([N+](=O)[O-])c1,inactive,16.8 µM (active),–,3.46% (inactive),inactive
Cc1nc2cccc(N)c2c(=O)n1C1CCC(=O)NC1=O (stereo not given),0.209 µM (active),inactive,–,3.79% (inactive),inactive
COc1ccc(S(=O)(=O)Nc2nnc(CC(C)C)s2)cc1,inactive,inactive,–,-5.12% (inactive),–
C[C@]12C=CC(=O)C=C1CC[C@H]1[C@@H]3C[C@@H](O)[C@](O)(C(=O)CO)[C@@]3(C)C[C@H](O)[C@@]12F,inactive,inactive,–,4.79% (inactive),–
CC1(C)OC2=C(C(=O)c3ccccc3C2=O)[C@H](NCc2ccccc2)[C@@H]1O,2.63 µM (active),2.63 µM (active),3.98 µM (active),–,3.16 µM (active)
O=C1CC2(CCCC2)CC(=O)N1CCNCC1COc2ccccc2O1 (stereo not given),inactive,inactive,–,6.61% (inactive),inactive
CC(=O)N[C@H]1CSSC[C@@H](C(N)=O)NC(=O)[C@H](C(C)C)NC(=O)[C@H](C)NC(=O)[C@H](Cc2cnc[nH]2)NC1=O,inactive,inactive,–,-0.986% (inactive),inactive
C[C@H](CCC(=O)O)[C@H]1CC[C@H]2[C@@H]3C(=O)C[C@@H]4CC(=O)CC[C@]4(C)[C@H]3CC(=O)[C@]12C,inactive,inactive,–,15.5% (inactive),inactive
CCCCCCCCCCCCCC[N+](C)(C)Cc1ccccc1,2.99 µM (active),3.35 µM (active),6.51 µM (active),–,–
C[C@]12CCC(=O)C=C1CC[C@@H]1[C@@H]2C(=O)C[C@@]2(C)[C@H]1CC[C@]2(O)C(=O)CO,inactive,inactive,–,7.27% (inactive),inactive
O=C(O)CCC(=O)Nc1ccc(S(=O)(=O)Nc2nccs2)cc1,inactive,inactive,–,-7.1% (inactive),inactive
CNS(=O)(=O)c1ccc2c(c1)/C(=C/c1[nH]c3c(c1CCCN1CCN(C)CC1)CCCC3)C(=O)N2,0.186 µM (active),0.332 µM (active),28.2 µM (active),–,–
CC(C(O)c1ccccc1)N(C)CCOC(c1ccccc1)c1ccccc1 (stereo not given),9.2 µM (active),8.2 µM (active),20.6 µM (active),–,–

Compound,Potency [1],Potency [2],Potency [3],activity (max response) [3],Potency [4]
CC(C)C[C@H](CO)Nc1nc(S[C@@H](C)c2ccccc2)nc2nc(N)sc12,14.6 µM (active),6.61 µM (active),31.6 µM (active),–,–
CCN(CC)CCNc1ccc(C)c2sc3ccccc3c(=O)c12,5.25 µM (active),7.42 µM (active),25.1 µM (active),–,15.8 µM (active)
O=C1NC(=O)C(c2c[nH]c3ccccc23)=C1c1c[nH]c2ccccc12,1.86 µM (active),1.16 µM (active),25.1 µM (active),–,–
O=c1c(-c2ccc(O)cc2)coc2c([C@@H]3O[C@H](CO)[C@@H](O)[C@H](O)[C@H]3O)c(O)ccc12,inactive,inactive,–,3.16% (inactive),inactive
CCCCNc1ncc2c(-c3ccc(F)cc3)nn(CC3CCC(N)CC3)c2n1 (stereo not given),0.008 µM (active),0.0112 µM (active),11.3 µM (active),–,7.15 µM (active)
COc1cc2nccc(Oc3ccc(NC(=O)c4cn(C(C)C)c(=O)n(-c5ccc(F)cc5)c4=O)cc3F)c2cc1OC,0.186 µM (active),0.468 µM (active),–,9.27% (inactive),–
CC(C)OC(=O)c1cc(C(=O)OC(C)C)cc([N+](=O)[O-])c1,27.9 µM (active),inactive,–,4.98% (inactive),–
Cc1[nH]c(C)c(Cl)c(=O)c1Cl,inactive,inactive,–,4.22% (inactive),inactive
Cc1c(-c2cnccn2)ssc1=S,4.17 µM (active),4.68 µM (active),–,-8.54% (inactive),–
C/C=C/c1ccc(OC)cc1,inactive,inactive,–,7.49% (inactive),inactive
CN(C)/N=N/c1nc[nH]c1C(N)=O,inactive,inactive,–,10.5% (inactive),inactive
COc1cc(C(=O)OC(COCCC(C)C)CN2CCOCC2)cc(OC)c1OC (stereo not given),inactive,inactive,–,9.82% (inactive),–
CC(C)n1c(/C=C/[C@H](O)C[C@H](O)CC(=O)O)c(-c2ccc(F)cc2)c2ccccc21,2.63 µM (active),1.32 µM (active),17.8 µM (active),–,–
CC1=C(C(=O)O)N2C(=O)[C@@H](NC(=O)[C@H](N)c3ccc(O)cc3)[C@H]2SC1,inactive,inactive,–,8.09% (inactive),–
Cc1cc(OCCOCC[N+](C)(C)Cc2ccccc2)ccc1C(C)(C)CC(C)(C)C,3.35 µM (active),2.66 µM (active),5.8 µM (active),–,–
CC(COc1ccccc1)NN (stereo not given),inactive,inactive,–,12.2% (inactive),inactive
CCN(CC)CCc1nc(-c2ccccc2)no1,inactive,inactive,–,-1.01% (inactive),inactive
NC(=O)N/N=C/c1ccc([N+](=O)[O-])o1,27.3 µM (active) and inactive,21.7 µM (active),35.5 µM (active),4.16% (inactive),8.91 µM (active)
C[C@H](CCC(=O)O)[C@H]1CC[C@H]2[C@@H]3[C@@H](O)C[C@@H]4C[C@H](O)CC[C@]4(C)[C@H]3CC[C@]12C,inactive,inactive,–,-9.5% (inactive),inactive
CCN1CCN(c2cc(-c3ccc(F)cc3)c3c(n2)CCCCCC3)CC1,inactive,inactive,–,-1.29% (inactive),inactive
C[C@@H](Oc1ccc2[nH]nc(/C=C/c3cnn(CCO)c3)c2c1)c1c(Cl)cncc1Cl,0.0235 µM (active),0.0525 µM (active),3.98 µM (active),–,5.01 µM (active)
Cc1cc2c(C(C)C)c(O)c(O)c(C=O)c2c(O)c1-c1c(C)cc2c(C(C)C)c(O)c(O)c(C=O)c2c1O,6.61 µM (active),4.68 µM (active),10 µM (active),–,8.2 µM (active)
CC1=C2C[C@H]3[C@@H](CC[C@@H]4C[C@H](NS(C)(=O)=O)CC[C@@]43C)[C@@H]2CC[C@@]2(C1)O[C@@H]1C[C@H](C)CN[C@H]1[C@H]2C,9.34 µM (active),4.68 µM (active),25.1 µM (active),–,17.8 µM (active)
C[C@]1(Cn2ccnn2)[C@H](C(=O)O)N2C(=O)C[C@H]2S1(=O)=O,inactive,inactive,–,2.68% (inactive),–
NC(=O)c1cccc2c(NC(CN3CCC3)c3ccc(Cl)c(C(F)(F)F)c3)ncnc12 (stereo not given),1.48 µM (active),2.35 µM (active),14.1 µM (active),–,–
c1ccc(Cn2c(-c3ccc(OCC(C4CCNCC4)n4c(-c5ccccc5)nc5ccccc54)cc3)nc3ccccc32)cc1 (stereo not given),5.25 µM (active),7.42 µM (active),25.1 µM (active),–,–
O=C(NO)c1ccc(C2=Nc3ccccc3Oc3ccccc32)cc1,3.32 µM (active),2.95 µM (active),22.4 µM (active),–,–
